These results are taken from the supplement of paper PMC10849652.

Of roughly 8,800 targets only a part is listed; those with a hit were picked by preference. About 0.5% of all pairs of compound and target were hits.

Assay in all cases: log2 fold change, soluble protein after heating vs DMSO (PISA); higher = thermal stabilisation; K562 lysate, 10 uM; active = over 0.2 and 3.5 SD of the protein, either way, in both replicates (recomputed)
Compound in test [1]: NCC(=O)Nc1ccc(-n2nc(C(F)(F)F)cc2-c2ccc3c(ccc4ccccc43)c2)cc1
The gist of the method:
(§1)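 Pellets of K562 cells were dounce-homogenised in PBS pH 7.4 with 1 mM MgCl2, and the crude extract was held at 1 mg/mL protein for a 30 min treatment with 10 μM compound. Aliquots were heated for 3 min over 48°C-58°C and pooled before NP-40 was added to 0.5% at 4°C. The supernatant from 21,000xg for 90 min was quantified by TMTpro 16plex LC-MS/MS with channel sums equalised. Values are reported from duplicates as log-two fold change in thermal stability relative to solvent controls.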

Compound in another test: O=C(CCCCCCC(=O)Nc1ccccc1)NO [vorinostat]
Summed up: as §1

Compound in another test: O=C(O)c1ccc2c(c1)nc(Nc1cccc(Cl)c1)c1ccncc12 [silmitasertib]
The gist of the method: as §1

Compound in test [2]: O=C1NC(=O)C(c2cnc3ccccn23)=C1c1cn2c3c(cc(F)cc13)CN(C(=O)N1CCCCC1)CC2
Summed up: as §1

Compound in another test: c1cn2cc(-c3ccc4cn[nH]c4c3)nc(Nc3ccc(N4CCOCC4)cc3)c2n1 [entospletinib]
Summed up: as §1

Sequence of UniProt P19367 (P19367 whole entry, looked up): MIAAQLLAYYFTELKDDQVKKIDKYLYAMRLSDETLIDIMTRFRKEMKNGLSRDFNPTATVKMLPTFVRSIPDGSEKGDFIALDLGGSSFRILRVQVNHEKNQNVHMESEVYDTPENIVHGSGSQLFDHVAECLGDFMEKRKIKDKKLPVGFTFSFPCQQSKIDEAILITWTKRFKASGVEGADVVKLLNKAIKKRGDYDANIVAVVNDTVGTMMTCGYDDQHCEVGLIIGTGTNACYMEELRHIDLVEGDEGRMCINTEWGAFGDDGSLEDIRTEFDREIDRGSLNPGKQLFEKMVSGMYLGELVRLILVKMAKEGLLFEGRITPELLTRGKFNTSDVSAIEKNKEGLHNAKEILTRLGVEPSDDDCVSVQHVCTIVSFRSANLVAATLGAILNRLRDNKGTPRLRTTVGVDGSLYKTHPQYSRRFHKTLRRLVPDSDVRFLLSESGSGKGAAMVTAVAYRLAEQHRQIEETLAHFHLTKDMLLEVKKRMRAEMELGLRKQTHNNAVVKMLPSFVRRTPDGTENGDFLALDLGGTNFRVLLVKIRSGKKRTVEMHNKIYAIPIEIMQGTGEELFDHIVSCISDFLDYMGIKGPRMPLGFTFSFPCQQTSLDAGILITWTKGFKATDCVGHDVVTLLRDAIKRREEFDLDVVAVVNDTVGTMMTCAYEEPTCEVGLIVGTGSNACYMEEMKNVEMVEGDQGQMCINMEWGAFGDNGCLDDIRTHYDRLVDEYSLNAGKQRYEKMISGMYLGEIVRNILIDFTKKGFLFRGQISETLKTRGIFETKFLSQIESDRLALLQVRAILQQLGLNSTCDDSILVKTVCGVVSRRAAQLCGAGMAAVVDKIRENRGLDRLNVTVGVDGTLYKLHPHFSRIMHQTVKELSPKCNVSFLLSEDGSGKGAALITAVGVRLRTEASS
Sequence of UniProt Q68CZ6 (Q68CZ6 whole entry, looked up): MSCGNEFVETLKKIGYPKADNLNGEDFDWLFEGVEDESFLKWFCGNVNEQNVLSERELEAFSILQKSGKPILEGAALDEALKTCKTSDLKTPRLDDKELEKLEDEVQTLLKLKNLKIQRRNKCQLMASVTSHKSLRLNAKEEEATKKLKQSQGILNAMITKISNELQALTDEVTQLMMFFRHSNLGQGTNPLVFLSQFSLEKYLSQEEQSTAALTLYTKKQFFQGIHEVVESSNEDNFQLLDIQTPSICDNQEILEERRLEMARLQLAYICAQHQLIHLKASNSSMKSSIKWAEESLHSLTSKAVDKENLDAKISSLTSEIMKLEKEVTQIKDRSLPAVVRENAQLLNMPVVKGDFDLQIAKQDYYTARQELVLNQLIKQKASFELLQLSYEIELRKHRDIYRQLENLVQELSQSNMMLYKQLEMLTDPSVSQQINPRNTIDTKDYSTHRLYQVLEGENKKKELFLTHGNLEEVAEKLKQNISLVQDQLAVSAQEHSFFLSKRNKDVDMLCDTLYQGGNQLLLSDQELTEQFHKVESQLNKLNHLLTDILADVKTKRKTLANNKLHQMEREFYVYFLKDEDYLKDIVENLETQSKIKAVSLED
Sequence of UniProt Q14145 (Q14145 whole entry, looked up): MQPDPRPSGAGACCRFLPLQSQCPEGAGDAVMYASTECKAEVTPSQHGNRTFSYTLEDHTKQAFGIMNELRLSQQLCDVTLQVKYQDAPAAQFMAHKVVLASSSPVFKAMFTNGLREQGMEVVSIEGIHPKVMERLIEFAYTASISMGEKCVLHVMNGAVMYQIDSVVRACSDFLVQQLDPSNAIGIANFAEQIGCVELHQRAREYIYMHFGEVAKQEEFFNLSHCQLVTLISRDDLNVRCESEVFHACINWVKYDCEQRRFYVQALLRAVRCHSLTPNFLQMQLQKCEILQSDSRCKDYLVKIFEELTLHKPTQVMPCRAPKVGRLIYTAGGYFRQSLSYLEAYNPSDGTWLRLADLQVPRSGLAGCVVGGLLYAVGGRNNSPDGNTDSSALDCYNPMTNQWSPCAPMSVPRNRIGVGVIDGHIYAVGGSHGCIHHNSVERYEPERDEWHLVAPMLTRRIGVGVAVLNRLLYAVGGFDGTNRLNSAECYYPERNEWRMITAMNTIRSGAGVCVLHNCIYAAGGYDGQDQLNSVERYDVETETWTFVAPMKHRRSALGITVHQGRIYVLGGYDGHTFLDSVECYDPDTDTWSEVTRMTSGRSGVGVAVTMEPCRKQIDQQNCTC
Sequence of UniProt Q9H4A6 (Q9H4A6 whole entry, looked up): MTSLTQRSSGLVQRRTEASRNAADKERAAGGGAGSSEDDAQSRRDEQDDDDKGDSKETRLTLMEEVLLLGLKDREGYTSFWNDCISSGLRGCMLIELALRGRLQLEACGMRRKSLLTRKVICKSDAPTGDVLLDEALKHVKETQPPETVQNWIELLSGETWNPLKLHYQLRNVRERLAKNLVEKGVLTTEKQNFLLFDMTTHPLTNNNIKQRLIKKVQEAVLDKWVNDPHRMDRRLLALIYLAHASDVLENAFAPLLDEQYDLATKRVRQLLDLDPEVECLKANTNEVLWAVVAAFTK
Sequence of UniProt Q7Z4H7 (Q7Z4H7 whole entry, looked up): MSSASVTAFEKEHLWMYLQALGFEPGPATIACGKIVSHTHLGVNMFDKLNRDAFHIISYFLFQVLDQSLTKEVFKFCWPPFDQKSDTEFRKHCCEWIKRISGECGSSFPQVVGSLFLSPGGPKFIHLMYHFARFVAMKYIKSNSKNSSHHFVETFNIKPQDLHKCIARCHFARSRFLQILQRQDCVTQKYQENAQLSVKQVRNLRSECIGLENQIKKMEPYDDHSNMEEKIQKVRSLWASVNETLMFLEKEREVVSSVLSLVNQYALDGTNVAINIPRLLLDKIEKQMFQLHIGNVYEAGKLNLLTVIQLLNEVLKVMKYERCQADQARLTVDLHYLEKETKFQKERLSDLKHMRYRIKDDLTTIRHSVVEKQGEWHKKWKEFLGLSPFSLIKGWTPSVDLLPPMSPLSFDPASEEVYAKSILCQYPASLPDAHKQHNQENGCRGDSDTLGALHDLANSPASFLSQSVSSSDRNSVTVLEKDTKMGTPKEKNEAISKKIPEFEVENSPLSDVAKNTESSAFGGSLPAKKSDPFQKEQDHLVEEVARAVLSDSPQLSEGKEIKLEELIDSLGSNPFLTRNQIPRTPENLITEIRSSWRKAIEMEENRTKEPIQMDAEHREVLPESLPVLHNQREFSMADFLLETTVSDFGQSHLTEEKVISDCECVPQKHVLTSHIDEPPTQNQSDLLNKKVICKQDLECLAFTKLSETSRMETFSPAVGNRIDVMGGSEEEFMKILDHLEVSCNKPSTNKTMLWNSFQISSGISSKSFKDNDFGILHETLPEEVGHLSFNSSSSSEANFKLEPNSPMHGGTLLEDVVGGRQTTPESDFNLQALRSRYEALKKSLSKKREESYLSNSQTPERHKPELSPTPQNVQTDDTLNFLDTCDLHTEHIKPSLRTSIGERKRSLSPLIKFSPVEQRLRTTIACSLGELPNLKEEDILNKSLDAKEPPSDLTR
Sequence of UniProt Q58FG1 (Q58FG1 whole entry, looked up): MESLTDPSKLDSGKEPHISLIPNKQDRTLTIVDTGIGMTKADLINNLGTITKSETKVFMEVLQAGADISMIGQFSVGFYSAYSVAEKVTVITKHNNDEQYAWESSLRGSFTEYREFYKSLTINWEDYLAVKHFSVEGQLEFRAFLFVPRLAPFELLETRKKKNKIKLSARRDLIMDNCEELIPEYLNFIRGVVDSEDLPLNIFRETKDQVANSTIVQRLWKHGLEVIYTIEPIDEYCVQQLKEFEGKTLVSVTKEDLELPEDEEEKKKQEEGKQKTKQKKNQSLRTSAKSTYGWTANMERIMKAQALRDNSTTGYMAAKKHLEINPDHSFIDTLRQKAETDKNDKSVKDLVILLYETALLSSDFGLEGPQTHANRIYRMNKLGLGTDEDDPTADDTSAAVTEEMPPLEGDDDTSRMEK
Sequence of UniProt P09429 (P09429 whole entry, looked up): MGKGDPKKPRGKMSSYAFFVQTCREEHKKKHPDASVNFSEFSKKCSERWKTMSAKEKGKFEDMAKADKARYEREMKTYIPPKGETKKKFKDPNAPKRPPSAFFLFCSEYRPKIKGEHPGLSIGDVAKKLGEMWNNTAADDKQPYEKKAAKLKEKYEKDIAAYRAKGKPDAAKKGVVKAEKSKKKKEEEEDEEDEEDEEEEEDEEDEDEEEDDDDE
Sequence of UniProt O60547 (O60547 whole entry, looked up): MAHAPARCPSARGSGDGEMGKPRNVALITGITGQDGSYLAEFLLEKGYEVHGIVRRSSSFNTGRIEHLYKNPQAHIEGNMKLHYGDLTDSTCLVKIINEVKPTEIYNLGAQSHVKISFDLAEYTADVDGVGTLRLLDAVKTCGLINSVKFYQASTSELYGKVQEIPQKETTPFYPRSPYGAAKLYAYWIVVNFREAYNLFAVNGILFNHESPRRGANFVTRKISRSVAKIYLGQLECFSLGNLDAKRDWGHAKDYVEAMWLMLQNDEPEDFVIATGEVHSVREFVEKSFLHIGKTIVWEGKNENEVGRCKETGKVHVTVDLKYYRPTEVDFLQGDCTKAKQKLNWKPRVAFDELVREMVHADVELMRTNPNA
Sequence of UniProt Q9NVX7 (Q9NVX7 whole entry, looked up): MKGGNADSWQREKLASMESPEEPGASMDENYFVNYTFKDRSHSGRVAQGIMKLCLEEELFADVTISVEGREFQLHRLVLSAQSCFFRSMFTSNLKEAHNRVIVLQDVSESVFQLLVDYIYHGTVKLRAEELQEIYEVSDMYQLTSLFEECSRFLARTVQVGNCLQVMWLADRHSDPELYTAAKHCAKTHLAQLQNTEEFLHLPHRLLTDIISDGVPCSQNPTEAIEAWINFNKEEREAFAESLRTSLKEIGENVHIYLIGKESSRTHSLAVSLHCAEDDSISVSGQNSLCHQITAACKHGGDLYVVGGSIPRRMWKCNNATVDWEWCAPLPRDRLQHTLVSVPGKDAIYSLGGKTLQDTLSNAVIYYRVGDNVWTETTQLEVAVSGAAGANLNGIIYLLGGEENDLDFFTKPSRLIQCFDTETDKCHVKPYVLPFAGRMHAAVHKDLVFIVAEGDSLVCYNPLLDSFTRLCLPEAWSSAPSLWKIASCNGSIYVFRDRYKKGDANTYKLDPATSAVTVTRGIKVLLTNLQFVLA

HK1 isoform 2 (UniProt P19367): the log2 fold change is 0.012 (inactive) in test [1]; -0.264 (active) with vorinostat; 0.028 (inactive) with silmitasertib; -0.002 (inactive) in test [2]; 0.011 (inactive) with entospletinib.
For GRK2 (UniProt P25098), the log2 fold change in test [1] is -0.055 (inactive); in the test with vorinostat, -0.225 (active); in the test with silmitasertib, 0.066 (inactive); in test [2], -0.026 (inactive); with entospletinib it was -0.006 (inactive).
As to GTF2A1 (UniProt P52655), the log2 fold change in test [1] is -0.029 (inactive); in the test with vorinostat, 0.094 (inactive); with silmitasertib, -0.043 (inactive); in test [2], 0.052 (inactive); with entospletinib, 0.039 (inactive).
For HSPA8 (UniProt P11142), the log2 fold change is -0.008 (inactive) in test [1]; 0.105 (inactive) in the test with vorinostat; -0.009 (inactive) in the test with silmitasertib; -0.011 (inactive) in test [2]; -0.002 (inactive) with entospletinib.
With GNL3 (UniProt Q9BVP2), the log2 fold change was 0.017 (inactive) in test [1]; -0.142 (inactive) with vorinostat; 0.008 (inactive) with silmitasertib; -0.041 (inactive) in test [2]; 0.018 (inactive) with entospletinib.
For ILRUN (UniProt Q9H6K1), the log2 fold change in test [1] is 0.002 (inactive); in the test with vorinostat, -0.047 (inactive); in the test with silmitasertib it was 0.001 (inactive); in test [2] it was -0.01 (inactive); with entospletinib, -0.013 (inactive).
Turning to GNB1 (UniProt P62873), the log2 fold change is 0.026 (inactive) in test [1]; 0.064 (inactive) with vorinostat; 0.041 (inactive) in the test with silmitasertib; -0.037 (inactive) in test [2]; 0.054 (inactive) in the test with entospletinib.
Turning to H3-3A (UniProt P84243), the log2 fold change was 0.021 (inactive) in test [1]; -0.077 (inactive) with vorinostat; 0 (inactive) with silmitasertib; 0.026 (inactive) in test [2]; -0.035 (inactive) with entospletinib.
For GMDS (UniProt O60547), the log2 fold change was 0.027 (inactive) in test [1]; -0.309 (active) with vorinostat; 0.041 (inactive) with silmitasertib; -0.016 (inactive) in test [2]; 0.032 (inactive) in the test with entospletinib.
Consider KEAP1 (UniProt Q14145), for which the log2 fold change is -0.019 (inactive) in test [1]; -0.262 (active) in the test with vorinostat; -0.008 (inactive) with silmitasertib; -0.022 (inactive) in test [2]; 0.001 (inactive) in the test with entospletinib.
For the target GLB1 (UniProt P16278), the log2 fold change is 0.003 (inactive) in test [1]; -0.013 (inactive) with vorinostat; -0.03 (inactive) with silmitasertib; -0.043 (inactive) in test [2]; -0.018 (inactive) with entospletinib.
Taken in the same sequence, the figures for HAUS8 (UniProt Q9BT25) were 0.083 (inactive), -0.38 (active), 0.022 (inactive), 0.018 (inactive) and -0.051 (inactive).
For GOLPH3 (UniProt Q9H4A6), in that order: -0.06 (inactive), -0.06 (inactive), -0.001 (inactive), 0.023 (inactive) and 0.026 (inactive).
For KBTBD4 isoform 2 (UniProt Q9NVX7), in that order: 0.025 (inactive), -0.311 (active), 0.012 (inactive), -0.023 (inactive) and -0.012 (inactive).
In the case of HAUS6 (UniProt Q7Z4H7), the log2 fold change in test [1] was -0.057 (inactive); in the test with vorinostat, -0.3 (active); in the test with silmitasertib, 0.014 (inactive); in test [2], 0.007 (inactive); in the test with entospletinib, 0.015 (inactive).
Taken in the same sequence, the figures for GORASP1 (UniProt Q9BQQ3) were -0.041 (inactive), -0.01 (inactive), 0.067 (inactive), -0.018 (inactive) and -0.09 (inactive).
As for GNE isoform 2 (UniProt Q9Y223), the log2 fold change in test [1] is 0.056 (inactive); in the test with vorinostat it was -0.443 (active); with silmitasertib, 0.023 (inactive); in test [2], 0.012 (inactive); in the test with entospletinib it was 0.017 (inactive).
For HNRNPH2 (UniProt P55795), in that order: -0.008 (inactive), -0.243 (active), 0.005 (inactive), -0.054 (inactive) and 0.002 (inactive).
For HSP90AA4P (UniProt Q58FG1), in that order: 0.026 (inactive), 0.047 (inactive), -0.087 (inactive), -0.047 (inactive) and 0.017 (inactive).
Take HK2 (UniProt P52789): the log2 fold change was -0.018 (inactive) in test [1]; -0.443 (active) with vorinostat; 0.038 (inactive) with silmitasertib; 0.007 (inactive) in test [2]; 0.022 (inactive) with entospletinib.
HLTF (UniProt Q14527): the log2 fold change in test [1] was 0.046 (inactive); with vorinostat, -0.246 (active); in the test with silmitasertib, 0.101 (inactive); in test [2], -0.101 (inactive); in the test with entospletinib, 0.017 (inactive).
Taken in the same sequence, the figures for HMGB1 (UniProt P09429) were -0.024 (inactive), 0.083 (inactive), 0.017 (inactive), 0.098 (inactive) and -0.014 (inactive).
For the target GTPBP2 (UniProt Q9BX10), the log2 fold change in test [1] is 0.029 (inactive); with vorinostat, -0.289 (active); in the test with silmitasertib, 0 (inactive); in test [2] it was -0.003 (inactive); with entospletinib, 0.056 (inactive).
Taken in the same sequence, the figures for ITPKA (UniProt P23677) were 0.033 (inactive), -0.36 (active), 0.09 (inactive), -0.101 (inactive) and 0.081 (inactive).
For HAUS3 (UniProt Q68CZ6), the log2 fold change in test [1] is 0.007 (inactive); in the test with vorinostat, -0.618 (active); in the test with silmitasertib, -0.009 (inactive); in test [2], 0.004 (inactive); in the test with entospletinib, 0.007 (inactive).
